26 compounds from PubChem BioAssay (EPA / NIEHS) can be followed below.

Test [1] deals with human Adrenergic, Alpha 2c Receptor (Adra2C), ADRA2C (gene 152) (UniProt P18825). As to the kind of experiment: NVS_GPCR_hAdra2C: NovaScreen (NVS) G Protein-Coupled Receptor Assay for human Adrenergic, Alpha 2c Receptor (Adra2C) (AID 2283259). In outline: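 Radioligand binding on Sf9-expressed receptor membranes, 1 h after chemical dosing, filter-based scintillation read-out. Loss of binding fitted positively versus DMSO; primary duplicate screen at 25 uM, actives retested in concentration series.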

For test [2], the target named is guinea pig Opioid, Kappa 1 Receptor (OpiateK), OPRK1 (gene 100135587) (UniProt P41144). As to the kind of experiment: NVS_GPCR_gOpiateK: NovaScreen (NVS) G Protein-Coupled Receptor Assay for guinea pig Opioid, Kappa 1 Receptor (OpiateK) (AID 2283252).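 Note: radioligand displacement from kappa opioid receptor in guinea pig cerebellar membranes; active means reduced radioligand binding relative to DMSO.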 In outline:
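Guinea pig cerebellar membranes, radioligand displacement with filter-based scintillation counting, 2 h after dosing. Primary screen single concentration 25 uM in duplicate; actives retested in concentration series; loss of binding fitted versus DMSO.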

Test [3] concerns the target human Serotonin, 5-Hydroxytryptamine Receptor 5A (5HT5A), HTR5A (gene 3361) (UniProt P47898). As to the kind of experiment: NVS_GPCR_h5HT5A: NovaScreen (NVS) G Protein-Coupled Receptor Assay for human Serotonin, 5-Hydroxytryptamine Receptor 5A (5HT5A) (AID 2283251). In outline:
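Cell-free radioligand displacement binding on HEK293-derived membrane protein, 1 h incubation, filter-based scintillation counting. Primary screen in duplicate at 25 uM, actives followed in concentration series; loss of signal fitted versus DMSO.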

Test [4] concerns the target human Adenosine A1 Receptor (AdoRA1), ADORA1 (gene 134) (UniProt P30542). As to the kind of experiment: NVS_GPCR_hAdoRA1: NovaScreen (NVS) G Protein-Coupled Receptor Assay for human Adenosine A1 Receptor (AdoRA1) (AID 2283254). In outline:
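Membranes from human cortical tissue were incubated with radioligand and test chemical for 1 hour, then filtered and counted. Activity was taken as signal loss relative to DMSO, screened at 25 uM in duplicate before concentration-response follow-up.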

Test [5] deals with human Serotonin, 5-Hydroxytryptamine Receptor 7 (5HT7), HTR7 (gene 3363) (UniProt P34969). As to the kind of experiment: NVS_GPCR_h5HT7: NovaScreen (NVS) G Protein-Coupled Receptor Assay for human Serotonin, 5-Hydroxytryptamine Receptor 7 (5HT7) (AID 2283255).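 Note: hits reduce specific radioligand binding relative to DMSO.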 The gist of the method: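 Radioligand displacement on membranes from CHO cells expressing human 5HT7, 1 h incubation, filter-based scintillation counting. Primary screen used a single 25 uM concentration in duplicate; actives were followed up in concentration series.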

Test [6] concerns the target human Adrenergic, Beta 1 Receptor (Adrb1), ADRB1 (gene 153) (UniProt P08588). As to the kind of experiment: NVS_GPCR_hAdrb1: NovaScreen (NVS) G Protein-Coupled Receptor Assay for human Adrenergic, Beta 1 Receptor (Adrb1) (AID 2283258). The gist of the method: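 Cell-free radioligand displacement on receptor from human neuroepithelioma cells; 2 h after dosing, filter-based scintillation counting. Primary screen in duplicate at 25 uM, actives retested in concentration series; loss of signal vs DMSO baseline.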

Test [7] concerns the target human Serotonin, 5-Hydroxytryptamine Receptor 6 (5HT6), HTR6 (gene 3362) (UniProt P50406). As to the kind of experiment: NVS_GPCR_h5HT6: NovaScreen (NVS) G Protein-Coupled Receptor Assay for human Serotonin, 5-Hydroxytryptamine Receptor 6 (5HT6) (AID 2283253). The gist of the method: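 Radioligand binding to 5HT6 in HEK293-derived membranes, cell-free, 1 h after dosing; bound ligand measured by filter-based scintillation counting. Primary screen in duplicate at 25 uM; actives retested in concentration series.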

In test [8] the target is human Adrenergic, Alpha 2A Receptor (Adra2A), ADRA2A (gene 150) (UniProt P08913). As to the kind of experiment: NVS_GPCR_hAdra2A: NovaScreen (NVS) G Protein-Coupled Receptor Assay for human Adrenergic, Alpha 2A Receptor (Adra2A) (AID 2283257). In outline: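 Radioligand filter-binding was run on HT29-derived membranes, cell-free, read by scintillation counting 1 h after dosing. Primary screening was in duplicate at 25 uM, with concentration series in follow-up. Loss of signal versus DMSO indicates displacement.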

Test [9] concerns guinea pig Muscarinic, Peripheral (Mperiperal) Receptor, Non-selective Binding, gene 100379235. Nature of the test: NVS_GPCR_gMPeripheral_NonSelective: NovaScreen (NVS) G Protein-Coupled Receptor Assay for guinea pig Muscarinic, Peripheral (Mperiperal) Receptor, Non-selective Binding (AID 2283250). The gist of the method: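 Guinea pig bladder membranes, radioligand binding read 1 h after dosing by filter scintillation counting; loss of signal vs DMSO. Primary duplicate screen at 25 uM, then concentration-response up to 50 uM.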

Test [10] deals with human Adenosine A2a Receptor (AdoRA2a), ADORA2A (gene 135) (UniProt P29274). Nature of the test: NVS_GPCR_hAdoRA2a: NovaScreen (NVS) G Protein-Coupled Receptor Assay for human Adenosine A2a Receptor (AdoRA2a) (AID 2283256). The gist of the method: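 Radioligand displacement on HEK293-derived membrane protein, cell-free; filter-based scintillation counting 1.5 hours after dosing, loss of signal vs DMSO. Single-point duplicate screen at 25 uM, actives retested in concentration series.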

Values joined by “and” are separate entries in the source; they are usually repeats but may differ in a detail not shown here. Equal values may be shown once. Results filed as inconclusive are left out. The source holds several records for some structures; these can differ, active in one and inactive in another. Active and inactive are the calls of the source. Rule for the calls: active = hit-call score of the fitted dose curve at least 0.9, where 1 is the maximum; inconclusive = response in the unintended direction; inactive = score below 0.9.

human Serotonin, 5-Hydroxytryptamine Receptor 6 (5HT6), HTR6 (gene 3362), sequence (P50406 whole entry, looked up): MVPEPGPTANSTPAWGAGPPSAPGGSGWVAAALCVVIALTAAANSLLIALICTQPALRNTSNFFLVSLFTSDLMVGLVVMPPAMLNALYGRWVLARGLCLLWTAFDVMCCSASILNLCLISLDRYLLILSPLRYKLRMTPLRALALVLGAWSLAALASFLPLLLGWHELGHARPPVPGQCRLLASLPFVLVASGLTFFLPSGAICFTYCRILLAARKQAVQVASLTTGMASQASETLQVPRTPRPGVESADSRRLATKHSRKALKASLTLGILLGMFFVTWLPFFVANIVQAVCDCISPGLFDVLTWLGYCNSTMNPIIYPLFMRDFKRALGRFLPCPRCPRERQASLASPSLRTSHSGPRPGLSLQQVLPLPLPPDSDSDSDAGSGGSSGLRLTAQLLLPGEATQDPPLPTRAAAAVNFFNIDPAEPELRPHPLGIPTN
guinea pig Opioid, Kappa 1 Receptor (OpiateK), OPRK1 (gene 100135587), sequence (P41144 whole entry, looked up): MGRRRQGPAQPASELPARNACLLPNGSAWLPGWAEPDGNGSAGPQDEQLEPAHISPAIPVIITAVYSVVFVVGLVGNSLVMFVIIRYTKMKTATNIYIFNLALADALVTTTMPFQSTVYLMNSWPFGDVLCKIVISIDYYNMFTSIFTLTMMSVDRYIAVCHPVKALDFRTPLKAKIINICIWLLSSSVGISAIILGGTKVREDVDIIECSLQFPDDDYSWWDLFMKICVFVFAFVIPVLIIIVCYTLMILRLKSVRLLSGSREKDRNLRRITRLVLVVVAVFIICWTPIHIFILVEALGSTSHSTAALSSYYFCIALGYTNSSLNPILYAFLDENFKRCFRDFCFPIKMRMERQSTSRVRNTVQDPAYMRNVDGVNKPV
human Adrenergic, Beta 1 Receptor (Adrb1), ADRB1 (gene 153), sequence (P08588 whole entry, looked up): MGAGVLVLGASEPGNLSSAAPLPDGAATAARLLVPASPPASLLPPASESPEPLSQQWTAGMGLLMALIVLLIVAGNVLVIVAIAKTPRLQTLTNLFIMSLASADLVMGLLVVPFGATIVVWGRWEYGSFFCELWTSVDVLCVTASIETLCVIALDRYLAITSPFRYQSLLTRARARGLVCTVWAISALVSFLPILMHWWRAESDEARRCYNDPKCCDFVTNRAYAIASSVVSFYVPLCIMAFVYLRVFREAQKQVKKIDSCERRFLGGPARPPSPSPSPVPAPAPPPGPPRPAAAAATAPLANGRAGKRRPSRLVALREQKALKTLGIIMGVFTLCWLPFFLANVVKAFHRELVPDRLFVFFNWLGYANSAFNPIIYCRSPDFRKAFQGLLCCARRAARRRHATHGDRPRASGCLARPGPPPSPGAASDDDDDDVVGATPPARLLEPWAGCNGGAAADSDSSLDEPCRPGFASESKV
human Adenosine A1 Receptor (AdoRA1), ADORA1 (gene 134), sequence (P30542 whole entry, looked up): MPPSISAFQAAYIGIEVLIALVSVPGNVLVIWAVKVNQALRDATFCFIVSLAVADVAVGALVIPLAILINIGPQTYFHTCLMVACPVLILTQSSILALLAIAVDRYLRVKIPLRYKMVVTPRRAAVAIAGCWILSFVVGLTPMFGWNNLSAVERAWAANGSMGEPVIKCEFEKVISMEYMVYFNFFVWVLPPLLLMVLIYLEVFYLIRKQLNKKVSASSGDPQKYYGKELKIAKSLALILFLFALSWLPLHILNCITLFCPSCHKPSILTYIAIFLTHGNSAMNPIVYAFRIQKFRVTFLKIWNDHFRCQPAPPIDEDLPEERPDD
human Adenosine A2a Receptor (AdoRA2a), ADORA2A (gene 135), sequence (P29274 whole entry, looked up): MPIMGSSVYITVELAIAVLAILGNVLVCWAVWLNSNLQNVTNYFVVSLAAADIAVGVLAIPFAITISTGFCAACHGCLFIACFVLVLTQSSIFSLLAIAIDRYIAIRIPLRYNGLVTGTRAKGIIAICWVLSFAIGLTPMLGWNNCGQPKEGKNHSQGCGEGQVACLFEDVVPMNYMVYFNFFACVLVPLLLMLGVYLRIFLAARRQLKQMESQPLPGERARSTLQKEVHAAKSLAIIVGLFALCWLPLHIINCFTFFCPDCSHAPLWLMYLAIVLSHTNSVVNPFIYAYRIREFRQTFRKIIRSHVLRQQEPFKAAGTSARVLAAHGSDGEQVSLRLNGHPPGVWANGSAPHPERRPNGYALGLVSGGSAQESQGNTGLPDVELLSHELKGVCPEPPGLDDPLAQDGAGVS
human Adrenergic, Alpha 2A Receptor (Adra2A), ADRA2A (gene 150), sequence (P08913 whole entry, looked up): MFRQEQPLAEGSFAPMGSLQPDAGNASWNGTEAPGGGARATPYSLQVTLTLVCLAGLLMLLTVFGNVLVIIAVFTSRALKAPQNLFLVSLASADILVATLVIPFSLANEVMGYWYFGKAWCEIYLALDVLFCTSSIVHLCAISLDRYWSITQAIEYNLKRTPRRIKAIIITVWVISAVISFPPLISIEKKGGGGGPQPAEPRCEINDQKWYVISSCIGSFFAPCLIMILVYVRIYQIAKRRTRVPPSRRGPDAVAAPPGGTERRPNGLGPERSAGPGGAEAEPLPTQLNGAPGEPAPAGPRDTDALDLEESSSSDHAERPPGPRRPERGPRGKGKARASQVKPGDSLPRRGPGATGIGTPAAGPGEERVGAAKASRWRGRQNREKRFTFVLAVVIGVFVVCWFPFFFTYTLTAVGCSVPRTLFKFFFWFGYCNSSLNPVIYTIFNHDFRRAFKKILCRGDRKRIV
human Adrenergic, Alpha 2c Receptor (Adra2C), ADRA2C (gene 152), sequence (P18825 whole entry, looked up): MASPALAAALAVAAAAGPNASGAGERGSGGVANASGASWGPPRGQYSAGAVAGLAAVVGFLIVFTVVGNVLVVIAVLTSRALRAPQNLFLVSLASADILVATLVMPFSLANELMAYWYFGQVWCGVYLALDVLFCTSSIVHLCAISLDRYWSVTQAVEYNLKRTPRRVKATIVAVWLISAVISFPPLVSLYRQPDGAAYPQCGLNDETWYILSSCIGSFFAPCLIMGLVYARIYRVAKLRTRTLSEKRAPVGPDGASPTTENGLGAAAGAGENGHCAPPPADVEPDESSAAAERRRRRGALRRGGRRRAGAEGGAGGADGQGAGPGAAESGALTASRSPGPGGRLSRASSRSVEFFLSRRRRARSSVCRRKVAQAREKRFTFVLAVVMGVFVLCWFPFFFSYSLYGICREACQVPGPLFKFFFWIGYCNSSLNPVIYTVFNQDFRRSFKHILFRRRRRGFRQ
human Serotonin, 5-Hydroxytryptamine Receptor 7 (5HT7), HTR7 (gene 3363), sequence (P34969 whole entry, looked up): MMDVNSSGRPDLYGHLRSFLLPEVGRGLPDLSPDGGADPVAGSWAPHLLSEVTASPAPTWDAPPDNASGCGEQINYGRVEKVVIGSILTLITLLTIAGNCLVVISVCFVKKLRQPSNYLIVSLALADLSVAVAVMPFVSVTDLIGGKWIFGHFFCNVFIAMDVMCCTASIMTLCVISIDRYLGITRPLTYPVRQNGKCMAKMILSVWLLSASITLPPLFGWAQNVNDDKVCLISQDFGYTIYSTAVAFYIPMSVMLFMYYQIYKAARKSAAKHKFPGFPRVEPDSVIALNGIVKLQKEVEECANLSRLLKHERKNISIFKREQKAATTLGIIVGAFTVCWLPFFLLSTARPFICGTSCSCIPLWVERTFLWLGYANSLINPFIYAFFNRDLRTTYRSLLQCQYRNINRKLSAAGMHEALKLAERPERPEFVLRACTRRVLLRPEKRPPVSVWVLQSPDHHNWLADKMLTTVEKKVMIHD
human Serotonin, 5-Hydroxytryptamine Receptor 5A (5HT5A), HTR5A (gene 3361), sequence (P47898 whole entry, looked up): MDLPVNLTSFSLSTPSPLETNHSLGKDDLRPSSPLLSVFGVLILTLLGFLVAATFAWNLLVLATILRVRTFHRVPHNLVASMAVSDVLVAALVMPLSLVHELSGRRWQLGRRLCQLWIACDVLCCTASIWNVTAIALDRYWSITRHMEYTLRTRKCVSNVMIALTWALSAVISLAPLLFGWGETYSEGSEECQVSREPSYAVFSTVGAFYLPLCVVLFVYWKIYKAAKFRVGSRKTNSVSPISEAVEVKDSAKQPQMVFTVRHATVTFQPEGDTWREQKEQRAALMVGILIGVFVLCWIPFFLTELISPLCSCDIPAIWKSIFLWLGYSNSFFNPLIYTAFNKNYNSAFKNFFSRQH

Regarding `CCOC(=O)[C@H](C)Oc1ccc(Oc2nc3ccc(Cl)cc3o2)cc1`, in test [1], the outcome was inactive.
What is called AC50 is the concentration at which the activity in the assay is half-maximal. With `CC(=O)S[C@@H]1CC2=CC(=O)CC[C@]2(C)[C@H]2CC[C@@]3(C)[C@@H](CC[C@@]34CCC(=O)O4)[C@H]12`, the AC50 in [2] was 13.2 µM (active).
With `CCOC(=O)C(C)Oc1ccc(Oc2cnc3cc(Cl)ccc3n2)cc1` (stereo unspecified), the compound was classed as inactive in test [3] and in test [1].
In the case of `CC(C)(c1ccc(O)cc1)c1ccc(O)cc1`, the outcome in [2], in test [5], in [6] and in test [1] was inactive. The AC50 in test [4] is 11.9 µM (active) and 1.83 µM (active).
Take `N[C@@H](Cc1cc(I)c(Oc2ccc(O)c(I)c2)c(I)c1)C(=O)O`: the AC50 in [7] is 6.06 µM (active); in [4], 554 nM (active).
For the compound `CCCCCCC(C)OC(=O)COc1nc(F)c(Cl)c(N)c1Cl` (stereo unspecified), the outcome in [5] was inactive.
For the compound `C=CCOC(Cn1ccnc1)c1ccc(Cl)cc1Cl` (stereo unspecified), the results for the AC50 in [2] and in test [8] were 12.2 µM (active) and 16.4 µM (active), respectively.
`CC(C)(C)[C@@H](O)[C@@H](Cc1ccc(Cl)cc1)n1cncn1`: the result in [2] was inactive.
For the compound `Oc1ccc(C(c2ccc(O)cc2)C(Cl)(Cl)Cl)cc1`, the half-maximal activity concentration (AC50) in test [3] was 6.9 µM (active); in test [7], 0.18 µM (active); in test [5], 6.91 µM (active); in test [1], 6.88 µM (active). Further, the compound was called inactive in test [4] and in [6].
With `N#CSCSc1nc2ccccc2s1`, the AC50 in test [9] is 7.3 µM (active); in [8] it was 4.68 µM (active).
For the compound `CCCCOC(=O)[C@@H](C)Oc1ccc(Oc2ccc(C(F)(F)F)cn2)cc1`, the call in test [5] was inactive.
Take `COC(=O)CSc1cc(N=c2sc(=O)n3n2CCCC3)c(F)cc1Cl`: in [8], the result was inactive.
Take `CC(C)CCCCCCc1ccc(O)cc1`: in test [10], the compound was called inactive. In test [6], the AC50 is 38 µM (active).
As to `O=C(c1ccc(O)cc1O)c1ccc(O)cc1O`, the AC50 was 4.96 µM (active) in [7] and 11000 nM (active) in test [4]. The compound was classed as inactive in test [10].
Turning to `CCCOC(=O)c1ccc(C(=O)OCCC)nc1`, the AC50 in test [10] was 15.2 µM (active).
Regarding `CCCCC(CC)COC(=O)c1ccccc1C(=O)O` (stereo unspecified), the call in test [4] was inactive.
For `CCCOC(=O)NCCCN(C)C`, the outcome in test [9] was inactive.
Turning to `S=C(S)NCCNC(=S)S.[Mn+2].[S-]C([S-])=NCCN=C([S-])[S-].[Zn+2]`, in [5], the AC50 was 2.48 µM (active) and 5.86 µM (active) and 2.62 µM (active); the outcome was inactive.
Turning to `Cc1nn(C)c(Oc2ccccc2)c1C=NOCc1ccc(C(=O)OC(C)(C)C)cc1`, the AC50 in test [5] is 6.64 µM (active).
Consider `CC1(C)C(C=C(Cl)Cl)C1C(=O)OCc1cccc(Oc2ccccc2)c1` (stereo unspecified), for which the result in test [5] was inactive.
Consider `C[C@]12CC[C@@H]3c4ccc(O)cc4C[C@@H](CCCCCCCCCS(=O)CCCC(F)(F)C(F)(F)F)[C@H]3[C@@H]1CC[C@@H]2O` (stereo partly specified), for which the outcome in test [3] was inactive.
In the case of `COC(=O)c1cccc(C)c1S(=O)(=O)NC(=O)Nc1nc(OCC(F)(F)F)nc(N(C)C)n1`, the AC50 was 10400 nM (active) in test [4] and 6.04 µM (active) in test [10].
For `CCCCCOC(=O)COc1cc(N2C(=O)C3=C(CCCC3)C2=O)c(F)cc1Cl`, the result in test [4] was inactive.
As to `c1ccc2[nH]c(-c3cscn3)nc2c1`, the AC50 in test [10] was 4.91 µM (active).
With `CCNc1nc(N)nc(Cl)n1`, the compound was called inactive in [3]. Also, the figures for the AC50 in test [4] and in test [10] were 207 nM (active) and 9.05 µM (active), respectively.
For `CCOC(=O)C(C)Oc1ccc(Oc2nc3ccc(Cl)cc3o2)cc1` (stereo unspecified), the compound was called inactive in [1].
